PubChem BioAssay (NCI)
About 83,000 compounds went through this panel and 20% of them were active in at least one assay; those are over-represented in the sample as a whole.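 Values shown are percent growth following 48 h exposure of cells in 96-well plates to a single concentration of compound; below 10 was considered active.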 Calls of active or inactive are those of the source.

How the values were obtained:
Assay in all cases: NCI-60 one-dose screen, 48 h (100 = growth as untreated, 0 = no growth, -100 = all killed)
Settings in all cases: 10 µM unless noted
[1] = system: T-47D breast
[2] = system: BT-549 breast
[3] = system: MDA-MB-435 melanoma
[4] = system: SW-620 colon
[5] = system: MCF7 breast
[6] = system: HCT-116 colon
[7] = system: HCC-2998 colon
[8] = system: KM12 colon

Measured: growth

Nc1nc(=S)ss1
inactive: [1] 98.9% | [2] 101% | [3] 102% | [4] 99.2% | [5] 98.3% | [6] 97.3% | [7] 97% | [8] 111%

O=C(O)c1ccc(-c2nn(-c3ccc(C(=O)O)cc3)cc2/C=N/Nc2c(F)c(F)cc(F)c2F)cc1
inactive: [1] 95% | [2] 120% | [3] 107% | [4] 110% | [5] 95.7% | [6] 100% | [7] 100% | [8] 100%

Cc1nssc1=S
inactive: [1] 105% | [2] 110% | [3] 104% | [4] 103% | [5] 93.7% | [6] 96.9% | [7] 108% | [8] 108%

Cc1cn([C@]2(CF)O[C@H](CO)C2C)c(=O)[nH]c1=O (stereo partly specified)
inactive: [1] 119% | [2] 110% | [3] 133% | [4] 98.6% | [5] 120% | [6] 100% | [7] 121% | [8] 110%

O=C(Nc1ccc(-n2ccc3c(NC(=O)c4ccccc4)ncnc32)cc1)c1cccc(C(F)(F)F)c1
inactive: [1] 57.8% | [2] 51.9% | [3] 38.3% | [4] 29.1% | [5] 36.4% | [6] 22.3% | [7] 59.8% | [8] 30%

COc1ccc2c(-c3ccc(F)cc3)c(C#N)c(=NC(C)=O)oc2c1
active: [3] -3.09%
inactive: [1] 55.8% | [2] 29.1% | [4] 23% | [5] 21.4% | [6] 25% | [7] 60.3% | [8] 30.3%

CCCCOc1c(N)cc(Cl)cc1C(=O)OCCN(CC)CC
inactive: [1] 99.8% | [2] 76.5% | [3] 111% | [4] 99.2% | [5] 93.3% | [6] 80.3% | [7] 109% | [8] 104%

CNCCCOc1c(Br)cc(CCNC(=O)/C(Cc2cc(Br)c(OC)c(Br)c2)=N/O)cc1Br
active: [1] -27.5% | [3] -59.6% | [4] -47.1% | [5] -40.3% | [6] -91.6% | [7] -49.5% | [8] -1.14%
inactive: [2] 48%

CCCC(C)(C)COC(=O)c1cccc(N)c1
inactive: [1] 92% | [2] 79.9% | [3] 111% | [4] 104% | [5] 91.7% | [6] 84.9% | [7] 96.9% | [8] 106%

NS(=O)(=O)c1ccc(CCN2C(=O)/C(=C\c3ccc(Cl)cc3)C=C2c2ccc(Oc3ccccc3)cc2)cc1
inactive: [1] 66.7% | [2] 92.2% | [3] 78.8% | [4] 83% | [5] 39.3% | [6] 65% | [7] 89% | [8] 62.4%

C=C1C(=O)O[C@H]2[C@H]1CC/C(C(=O)Nc1ccc(OC)c(C(N)=O)c1O)=C\CC[C@@]1(C)O[C@@H]21
inactive: [1] 16.9% | [2] 30.4% | [3] 60.6% | [4] 23.8% | [5] 31.1% | [6] 23.8% | [7] 102% | [8] 85%

COc1ccc(Cl)cc1NC(=O)c1cc2c([nH]1)-c1nc(NC(=O)C(C)C)sc1CC2
inactive: [1] 82.7% | [2] 105% | [3] 114% | [4] 101% | [5] 82.6% | [6] 80% | [7] 101% | [8] 94.6%

COc1cc(/C=C/C(=O)c2ccc(Oc3ncnc4ccccc34)cc2)cc(OC)c1OC
inactive: [1] 35.9% | [2] 58% | [3] 50.6% | [4] 53.2% | [5] 27% | [6] 52.8% | [7] 108% | [8] 19.4%

COc1cc(-c2nc3ccccc3s2)ccc1OCc1nc2n(n1)S(=O)(=O)c1ccccc1N2C
inactive: [1] 85.3% | [2] 80.2% | [3] 90% | [4] 92.4% | [5] 90.5% | [6] 66.1% | [7] 109% | [8] 84.2%

CCOc1ccc(NC(=O)Nc2cc(C(C)C)ccc2C)cc1
inactive: [1] 77.3% | [2] 114% | [3] 85% | [4] 91.1% | [5] 111% | [6] 36.3% | [7] 59.8% | [8] 75.4%

Cc1cn(-c2cc(C(=O)Nc3cccc(-n4ccc5c(NC(=O)c6ccccc6)nccc54)c3)cc(C(F)(F)F)c2)cn1
active: [3] -14.9% | [5] 7.18% | [6] -78.6% | [8] -25.6%
inactive: [1] 62.5% | [2] 27.9% | [4] 13.4% | [7] 12.7%

CCc1ccc(C2=C/C(=C/c3ccc(Cl)cc3)C(=O)N2CCc2ccc(S(N)(=O)=O)cc2)cc1
inactive: [2] 38% | [3] 36.7% | [4] 25.2% | [6] 13.6% | [7] 24.8% | [8] 18.8%
active: [1] 0.105% | [5] 6.29%

O=C1OC(N(Cc2ccc(Cl)cc2)c2ccccc2)c2ccccc21 (stereo unspecified)
inactive: [1] 89.2% | [2] 103% | [3] 109% | [4] 101% | [5] 94.9% | [6] 97% | [7] 102% | [8] 98.2%

CC(C)(C)C(=O)/C=c1/[nH]c(=O)/c(=C/c2ccccc2O)s1
inactive: [1] 41.3% | [2] 71.8% | [4] 34% | [5] 28.1% | [6] 21.2% | [7] 77.6% | [8] 29.9%
active: [3] -25.9%

Cc1cc(-c2ccccc2)nc2ccccc12
inactive: [1] 99.4% | [2] 108% | [3] 109% | [4] 102% | [5] 65.1% | [6] 99.7% | [7] 106% | [8] 106%

O=C(Nc1ccc(-n2ccc3c(NC(=O)c4ccccc4)nccc32)cc1)Nc1cccc(C(F)(F)F)c1
inactive: [1] 57.6% | [2] 74% | [3] 61.4% | [4] 63.4% | [5] 47.7% | [7] 67.8% | [8] 11.2%
active: [6] 4.34%

O=[N+]([O-])c1ccc(NS(=O)(=O)c2ccccc2)c2ccccc12
inactive: [1] 32% | [2] 37.2% | [3] 36.8% | [4] 49.6% | [5] 42.3% | [6] 44.6% | [7] 36.7% | [8] 40.1%

CCn1c(C)nc([N+](=O)[O-])c1Sc1nc(N)nc2nc[nH]c12
inactive: [1] 44.8% | [2] 47.9% | [3] 25.3% | [4] 39.4% | [5] 14.5% | [6] 16% | [7] 30.6% | [8] 21.2%

Cc1ccc(N(CC2=NCCN2)c2cccc(O)c2)cc1
inactive: [1] 98.5% | [2] 89.7% | [3] 100% | [4] 102% | [5] 93.9% | [6] 101% | [7] 103% | [8] 104%

CCN(CC)CCN1C(=O)c2c(c3c4ccccc4[nH]c3c3[nH]c4ccccc4c23)C1=O
inactive: [1] 81.8% | [2] 83% | [3] 95.6% | [4] 46.9% | [5] 62% | [6] 67% | [7] 53.1% | [8] 85.2%

CCN(CC)CCC(C(=O)O)(c1ccccc1)c1ccccc1
inactive: [1] 77.7% | [2] 95.6% | [3] 98.3% | [4] 97.9% | [5] 91.8% | [6] 90.9% | [7] 106% | [8] 100%

COc1cc(CN(c2ccc(Cl)cc2)C2OC(=O)c3ccccc32)cc(OC)c1OC (stereo unspecified)
inactive: [1] 42.3% | [2] 44.8% | [4] 30.8% | [5] 31.3% | [6] 28% | [7] 73.8% | [8] 31.8%
active: [3] -45%

COc1cc2c(cc1OC)-c1c(oc3c4c(ccc3c1=O)OC(C)(C)C=C4)CO2
inactive: [1] 39.2% | [2] 52.6% | [3] 61.2% | [4] 89.8% | [5] 48.8% | [6] 40.3% | [7] 81.5% | [8] 76.8%

Nc1ccc(S(=O)(=O)Nc2ccnn2-c2ccccc2)cc1
inactive: [1] 104% | [2] 116% | [3] 97% | [4] 101% | [5] 101% | [6] 109% | [7] 98.8% | [8] 105%

Cc1cc(Nc2ccc(Cl)c(Cl)c2)nc(N)n1
inactive: [1] 79.5% | [2] 94.4% | [3] 98.3% | [4] 97.7% | [5] 84.4% | [6] 86.4% | [7] 113% | [8] 91.3%

O=C(c1ccccc1)[C@H]1[C@@H]2CCCN2[C@]2(C(=O)Nc3ccc(F)cc32)[C@]12C(=O)Nc1ccccc12
inactive: [1] 65.6% | [2] 91.6% | [3] 92% | [4] 97.8% | [5] 82.5% | [6] 76.5% | [7] 101% | [8] 94.1%

C[C@@H]1CC2C3C[C@H](F)C4=CC(=O)C=C[C@]4(C)[C@@]3(F)[C@@H](O)C[C@]2(C)[C@@]1(O)C(=O)CO (stereo partly specified)
inactive: [1] 100% | [2] 81.2% | [3] 93.3% | [4] 105% | [5] 93.9% | [6] 101% | [7] 98.8% | [8] 97.4%
